Results on 13 compounds are retold here after PubChem BioAssay (NCI).

Some test systems named below: NCI-H23 lung; NCI-H226 lung; NCI-H322M lung; HOP-62 NSCLC; NCI-H460 lung; HOP-92 NSCLC; NCI-H522 lung; A549/ATCC NSCLC; 786-0 renal; COLO 205 colon.
What all share (experiment): NCI-60 one-dose screen, 48 h (100 = growth as untreated, 0 = no growth, -100 = all killed)
Holding throughout (settings): 10 µM unless noted

The panel holds about 83,000 compounds, 20% with a hit somewhere; the sample as a whole holds those more often.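 Activity criterion: percent growth below 10, measured after cells in 96-well plates were exposed to a single compound concentration for 48 hours.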 Unmarked numbers belong to inactive results. The source made the active and inactive calls.

As for `CCNC(=O)Oc1ccc(/C(=C(/C)Cc2ccc(OC)cc2)c2ccc(OCCN3CCCCC3)cc2)cc1`, the growth in the assay on NCI-H23 lung is 87.7%; in the assay with NCI-H226 lung, 86.5%; with NCI-H322M lung, 89.2%; with HOP-62 NSCLC, 91.5%; with NCI-H460 lung, 35.7%; with HOP-92 NSCLC, 44.4%. The growth in the assay on NCI-H522 lung was 72.8%; in the assay on A549/ATCC NSCLC it was 62%; with 786-0 renal it was 72.6%; in the assay on COLO 205 colon it was 20.9%.
In the case of `Cc1c2ccncc2c(C)c2c1c1cc(CO)ccc1n2C`, the growth was 6.65% (active) in the assay on NCI-H23 lung; -49.2% (active) in the assay on NCI-H226 lung; 3.23% (active) in the assay on NCI-H322M lung; -19.6% (active) in the assay with HOP-62 NSCLC; -35.4% (active) in the assay with NCI-H460 lung; -5.78% (active) in the assay with HOP-92 NSCLC. Also, the growth in the assay with NCI-H522 lung was 21.1%; in the assay on A549/ATCC NSCLC, 2.79% (active); in the assay with 786-0 renal it was 1.95% (active); in the assay with COLO 205 colon, -39% (active).
In the case of `COc1ccc(C(=O)/C=C/c2ccc(Cl)cc2)cc1S(=O)(=O)Nc1c(N)nc(SC)[nH]c1=O`, the growth is 84.1% in the assay on NCI-H23 lung; 83.2% with NCI-H226 lung; 27.7% with NCI-H322M lung; 32.6% in the assay with HOP-62 NSCLC; 84% in the assay with NCI-H460 lung; 73.7% in the assay on HOP-92 NSCLC. Further, the growth in the assay on NCI-H522 lung is 59.7%; in the assay on A549/ATCC NSCLC, 31.4%; in the assay with 786-0 renal, 31%; in the assay on COLO 205 colon, 49.8%.
`C#COc1cccc(Nc2ncnc3cc(NC(=O)[C@@H](C)Cl)ccc23)c1`: the growth is 22.8% [6.25 µM] in the assay with NCI-H23 lung; 41.4% [6.25 µM] in the assay on NCI-H226 lung; 38.9% [6.25 µM] with NCI-H322M lung; 7.46% [6.25 µM] (active) in the assay with HOP-62 NSCLC; 6.36% [6.25 µM] (active) in the assay with NCI-H460 lung; 57.5% [6.25 µM] in the assay on HOP-92 NSCLC. Further, the growth in the assay with NCI-H522 lung is -34.7% [6.25 µM] (active); in the assay with A549/ATCC NSCLC, 6.69% [6.25 µM] (active); in the assay on 786-0 renal, 17% [6.25 µM]; with COLO 205 colon, 3.72% [6.25 µM] (active).
Consider `Cc1ccc2nc(NC(=O)CSc3nc(-c4ccccc4)c(C#N)c4nnnn34)sc2c1`, for which the growth is 103% in the assay with NCI-H23 lung; 94.7% in the assay on NCI-H226 lung; 108% in the assay on NCI-H322M lung; 97.4% in the assay with HOP-62 NSCLC; 104% in the assay on NCI-H460 lung; 106% in the assay with HOP-92 NSCLC. The growth with NCI-H522 lung is 89.4%; with A549/ATCC NSCLC it was 104%; with 786-0 renal it was 114%; in the assay with COLO 205 colon it was 121%.
Consider `Cc1nc2sc(C(=O)Nc3cccc(Br)c3C)c(N)c2cc1C(O)c1ccccc1` (stereo not given), for which the growth is 18.5% in the assay on NCI-H23 lung; 38.3% in the assay with NCI-H226 lung; 42.2% in the assay on NCI-H322M lung; 21.2% in the assay on HOP-62 NSCLC; -0.559% (active) with NCI-H460 lung; 24% in the assay with HOP-92 NSCLC. The growth in the assay on NCI-H522 lung is 2.97% (active); with A549/ATCC NSCLC, 9.65% (active); in the assay with 786-0 renal it was 15.5%; with COLO 205 colon, -51.6% (active).
`Cn1c2c(c3ccc(Cl)c(Cl)c31)C(C#N)C(C)(C)NC2=O` (stereo not given): the growth with NCI-H23 lung was 97.6%; with NCI-H226 lung, 59.4%; in the assay on NCI-H322M lung it was 91.4%; in the assay with HOP-62 NSCLC, 90.7%; in the assay with NCI-H460 lung, 91%; in the assay with HOP-92 NSCLC, 72.8%. Also, the growth was 55.8% in the assay with NCI-H522 lung, 89.5% with A549/ATCC NSCLC, 69.3% with 786-0 renal and 92.2% in the assay on COLO 205 colon.
As for `CCN(CC)CCCN1C(=O)c2c(c(C)c3c(oc4ccc(OC)cc43)c2C)C1=O`, the growth with NCI-H23 lung is 104%; in the assay on NCI-H226 lung, 32.4%; in the assay on NCI-H322M lung it was 102%; with HOP-62 NSCLC it was 93.9%; in the assay with NCI-H460 lung, 108%; in the assay on HOP-92 NSCLC it was 86.7%. Also, the growth with NCI-H522 lung was 93.9%; in the assay on A549/ATCC NSCLC, 101%; in the assay on 786-0 renal it was 40.2%; with COLO 205 colon it was 92.2%.
For the compound `CCN1CCN(C(=O)[C@]23CC[C@@H](C)[C@H](C)[C@@H]2C2=CC[C@@H]4[C@@]5(C)C/C(=C/c6cccnc6)C(=O)C(C)(C)[C@@H]5CC[C@@]4(C)[C@]2(C)CC3)CC1`, the growth is 34.2% with NCI-H23 lung; 47.8% in the assay on NCI-H226 lung; 65.7% in the assay on NCI-H322M lung; 44.5% with HOP-62 NSCLC; 7.51% (active) in the assay with NCI-H460 lung; 56.9% with HOP-92 NSCLC. For the same compound, the growth in the assay on NCI-H522 lung was 17.7%; with A549/ATCC NSCLC it was 32%; with 786-0 renal, 42.4%; in the assay with COLO 205 colon, 11.5%.
On to `COc1ccc(Cn2cc3c(c2-c2ccccc2)CCc2cnoc2-3)cc1`, for which the growth was 27.2% in the assay with NCI-H23 lung; 43.6% in the assay on NCI-H226 lung; 70.2% in the assay with NCI-H322M lung; 30.1% in the assay on HOP-62 NSCLC; 2.53% (active) with NCI-H460 lung; 52.2% with HOP-92 NSCLC. In addition, the growth in the assay on NCI-H522 lung was 12.1%; with A549/ATCC NSCLC, 20.5%; in the assay on 786-0 renal, 19.4%; in the assay with COLO 205 colon, -30.1% (active).
As to `Cc1ccc(C2CC(c3nc(-c4ccc(Cl)cc4)oc3C)=NN2C(=O)c2ccncc2)cc1` (stereo not given), the growth in the assay with NCI-H23 lung was 85.8%; in the assay on NCI-H226 lung, 88.3%; with NCI-H322M lung, 93.3%; in the assay on HOP-62 NSCLC it was 99.3%; in the assay on NCI-H460 lung it was 92.7%; with HOP-92 NSCLC it was 80%. Further, the growth is 80.8% in the assay on NCI-H522 lung, 84.4% in the assay with A549/ATCC NSCLC, 79.5% with 786-0 renal and 107% with COLO 205 colon.
For the compound `CC(=O)Oc1ccc(OC(C)=O)c2ccccc12`, the growth with NCI-H23 lung is 95.6%; with NCI-H226 lung, 74.9%; in the assay on NCI-H322M lung it was 106%; in the assay on HOP-62 NSCLC, 90.2%; in the assay with NCI-H460 lung, 107%; with HOP-92 NSCLC it was -88.6% (active). Besides, the growth was 61.6% in the assay on NCI-H522 lung, 98.7% in the assay with A549/ATCC NSCLC, 107% in the assay on 786-0 renal and 112% in the assay on COLO 205 colon.
In the case of `O=c1cc(-c2ccccc2)[nH]c2ncc(-c3ccc(F)cc3)n12`, the growth in the assay with NCI-H23 lung was 72.2%; in the assay on NCI-H226 lung, 86.6%; in the assay on NCI-H322M lung, 94.2%; in the assay on HOP-62 NSCLC, 67.7%; in the assay with NCI-H460 lung it was 47.4%; in the assay on HOP-92 NSCLC, 54.9%. Further, the growth in the assay on NCI-H522 lung is 36%; in the assay with A549/ATCC NSCLC it was 66.2%; in the assay on 786-0 renal, 79.5%; in the assay on COLO 205 colon it was 77.4%.
